Values joined by “and” are separate entries in the source; they are usually repeats but may differ in a detail not shown here. Equal values may be shown once. Inconclusive results are not listed. Some compounds were tested as several samples or in several runs, with calls that do not always agree. Active and inactive are the calls of the source. Unless noted, calls follow the shape of the dose curve; as a rule, active = well fitted curve in the direction sought with a large enough effect in the repeat runs; inconclusive = weak or mixed curves; inactive = no such curve, though single readings can be large; an effect the other way counts as inactive or inconclusive.
What was measured:
[1] = qHTS assay to identify small molecule agonists of the hypoxia (HIF-1) signaling pathway (AID 1224846; active = well fitted activation curve with a large enough effect in the signal ratio in the repeat runs, not every such curve was filed as active; the % refers to the signal ratio)
How it was run: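 A low-serum medium (0.5% dialyzed FBS) holding 2,000 HRE-bla ME-180 cells per well is preincubated for 5 hrs, dosed with compounds by pintool, and kept a further 17 hrs at 37C, 5% CO2 before CCF4-AM FRET detection of beta-lactamase.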

[2] = qHTS assay to identify small molecule agonists of H2AX - cell viability counter screen (AID 1224847; calls by dose curve; also: top concentration of the series differs between compounds; nearly all actives have a fitted effect of over 30% in size)
How it was run: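 Read-out: CellTiter-Glo luminescence, 30 min RT. Cells: wild-type CHO-K1, 1000/well, 10% FBS, plated overnight at 37C. Treatment: 15 concentrations, 3 hr, 37C, 0.76% DMSO.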

[3] = qHTS RealTime-Glo MT Cell Viability Assay in HepG2 cells - 24 hour (AID 1224867); also: nearly all actives have a fitted effect of over 50% in size; also: potency is read from the fitted curve at half-maximal effect
How it was run: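 Cells + NanoLuc/prosubstrate dispensed (600 cells/well) → 5 h at 37 C/5% CO2 → compounds in DMSO transferred → 40 h incubation at 37 C, luminescence read at 0, 8, 16, 24, 32, 40 h.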

[4] = qHTS RealTime-Glo MT Cell Viability Assay in HEK293 cells - 32 hour (AID 1224868); also: nearly all actives have a fitted effect of over 50% in size; also: potency is read from the fitted curve at half-maximal effect; as to activity change, negative = cytotoxic: top concentration of the series differs between compounds
How it was run: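 Tox21 10K qHTS, HEK293, 600 cells/well, RealTime-Glo reagent co-dispensed with cells; 5 h preincubation, compound by pintool, 37 C, luminescence at 0–40 h.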

[5] = A CellTox Green Cytotoxicity Assay to monitor cytotoxicity in HEK293 cells - 0 hour (AID 1224869); also: nearly all actives have a fitted effect of over 50% in size
How it was run: (§1)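 Fluorescence intensity, read at 0, 8, 16, 24, 32 and 40 h of compound treatment, reflected dye binding to DNA of dead HEK293 cells; compounds (23 nL, DMSO) were added 5 h after plating cells with reagent.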

[6] = qHTS RealTime-Glo MT Cell Viability Assay in HepG2 cells - 40 hour (AID 1224870); also: nearly all actives have a fitted effect of over 50% in size; also: potency is read from the fitted curve at half-maximal effect
How it was run: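 Real-time viability: cells seeded at 600 per well together with NanoLuc and cell-permeant prosubstrate, compounds added after 5 h incubation. Luminescence tracked at 0, 8, 16, 24, 32 and 40 h of exposure.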

[7] = A CellTox Green Cytotoxicity Assay to monitor cytotoxicity in HEK293 cells - 40 hour (AID 1224871); also: nearly all actives have a fitted effect of over 45% in size; also: potency is read from the fitted curve at half-maximal effect
How it was run: as §1

[8] = qHTS assay to identify small molecule antagonists of the estrogen related receptor (ERR) signaling pathway from Tox21 library (AID 1224848); also: nearly all actives have a fitted effect of over 50% in size; also: potency is read from the fitted curve at half-maximal effect
How it was run: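 Reading was by luminescence 30 min after ONE-Glo addition. Before that, ERR cells at 2,000 per well had rested 6 h at 37 C/5% CO2 and then received pin-tooled compounds in DMSO for 18 h at 37 C.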

[9] = qHTS assay to identify small molecule agonists of the estrogen related receptor (ERR) signaling pathway from Tox21 library (AID 1224849; calls by dose curve; also: nearly all actives have a fitted effect of over 15% in size); conditions: ERR reporter cell line, ONE-Glo luciferase, 18 h; at 92.4 µM (top of the series) unless noted
How it was run: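 Screening used an NTP-provided ERR luciferase cell line. Compounds in DMSO were added 6 h after seeding and left 18 h at 37 C before a 30 min ONE-Glo step and luminescence reading.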
% is scaled to controls: 0 for no effect and ±100 for the full control effect.

NC1(c2ccccc2)CCCCC1
inactive: outcome [1] | Potency [2] | Potency [3] | Potency [4] | outcome [5] | Potency [6] | Potency [7]

CN(C)C(=O)Oc1cc(OC(=O)N(C)C)cc(C(O)CNC(C)(C)C)c1 (stereo not given)
inactive: Potency [2] | Potency [8] | activity change, positive = activation [9] 0.805% [at 42.5 µM] | Potency [3] | Potency [4] | outcome [5] | Potency [7]

CCCCCCCCSC(=O)Oc1cc(Cl)nnc1-c1ccccc1
inactive: outcome [1] | Potency [3] | Potency [4] | outcome [5] | Potency [6] | Potency [7]

CC(C)(C)c1cc(O)ccc1O
inactive: Potency [2] | Potency [3] | outcome [5] | Potency [7]

C=C(Cl)CCl
inactive: outcome [1] | Potency [2] | Potency [3] | outcome [5] | Potency [6] | Potency [7]

c1cncc([C@@H]2CCCCN2)c1
inactive: outcome [1] | Potency [2] | Potency [4] | outcome [5] | Potency [7]

CC(=O)CN(CC(C)=O)N=O
inactive: outcome [1] | Potency [2] | Potency [8] | activity change, positive = activation [9] -3.56% | outcome [5] | Potency [6] | Potency [7]

BrCCc1ccccc1
inactive: outcome [1] | Potency [2] | Potency [8] | activity change, positive = activation [9] 0.561% | Potency [4] | Potency [6] | Potency [7]

CC[C@H](O)C(C[C@H](C)N(C)C)(c1ccccc1)c1ccccc1
inactive: outcome [1] | Potency [3] | outcome [5] | Potency [6] | Potency [7]

CC(C)NCC(O)c1ccc([N+](=O)[O-])cc1 (stereo not given)
inactive: outcome [1] | Potency [2] | Potency [3] | Potency [4] | outcome [5] | Potency [6] | Potency [7]

CN1COCN(Cc2cnc(Cl)s2)/C1=N\[N+](=O)[O-]
inactive: outcome [1] | Potency [2] | Potency [3] | Potency [4] | outcome [5] | Potency [6] | Potency [7]

O=P(O)(O)CN(CP(=O)(O)O)CP(=O)(O)O
inactive: outcome [1] | Potency [2] | Potency [3] | cytotoxicity [5] 9.86% [at 15.8 µM] | Potency [6] | cytotoxicity increase [7] 32.5% [at 15.8 µM]

CCOP(=S)(OCC)SCCl
inactive: outcome [1] | Potency [2] | Potency [3] | Potency [4] | outcome [5] | Potency [6]

BrCc1ccc(Br)cc1
inactive: outcome [1] | Potency [2] | Potency [3] | Potency [4] | Potency [7]

O=C1C2CC=CCC2C(=O)N1SC(Cl)(Cl)Cl (stereo not given)
inactive and 30.1 µM (active): Potency [8]
inactive: activity change, positive = activation [9] -8.8% and -75.3% | outcome [5]
inactive and 19.2 µM (active): Potency [6]
active: Potency [4] 43.5 µM and 3.04 µM | Potency [7] 6.81 µM
inactive and 24.1 µM (active): Potency [3]

Brc1c(Br)c(Br)c(Br)c(Br)c1Br
inactive: activation [1] -0.641% [at 7.01 µM] | activity change, negative = cytotoxicity [2] -1.61% [at 14 µM] | activity change, negative = cytotoxic [6] -3.64% [at 6.97 µM] | cytotoxicity increase [7] 4.32% [at 6.97 µM]

CC(C)(N)Cc1ccc(Cl)cc1
inactive: outcome [1] | Potency [2] | Potency [3] | Potency [4] | outcome [5] | Potency [6] | Potency [7]

CCC(C(N)=O)N1CCCC1=O (stereo not given)
inactive: outcome [1] | Potency [2] | Potency [3] | outcome [5] | Potency [6] | Potency [7]

CC(C)c1ccc(O)cc1
inactive: outcome [1] | Potency [2] | Potency [8] | activity change, positive = activation [9] -0.432% | Potency [4] | Potency [6] | Potency [7]

CCc1ccc(C2CCNCC2)cc1
inactive: outcome [1] | Potency [2] | Potency [3] | Potency [4] | outcome [5] | Potency [6] | Potency [7]

Nc1c(Cl)c(F)nc(OCC(=O)O)c1Cl
inactive: outcome [1] | Potency [2] | Potency [8] | activity change, positive = activation [9] 0.0677% | Potency [6] | Potency [7]

Cc1cc(OC(=O)N(C)C)nn1C(=O)N(C)C
inactive: outcome [1] | Potency [2] | Potency [3] | Potency [4] | outcome [5] | Potency [6] | Potency [7]

CNC(=O)NC(O)C(Cl)(Cl)Cl (stereo not given)
inactive: outcome [1] | Potency [2] | Potency [3] | Potency [4] | outcome [5] | Potency [6] | Potency [7]

CC[C@H](N)c1ccccc1
inactive: outcome [1] | Potency [2] | Potency [4] | outcome [5] | Potency [6] | Potency [7]

O=C(Cl)C(Cl)(Cl)Cl
inactive: outcome [1] | Potency [2] | Potency [3] | Potency [4] | outcome [5] | Potency [6] | Potency [7]

C1CN2CCC1CC2
inactive: outcome [1] | Potency [2] | Potency [3] | outcome [5] | Potency [6] | Potency [7]

C=C(Cl)CSC(=S)N(CC)CC
inactive: outcome [1] | Potency [2] | Potency [3] | Potency [4] | Potency [6] | Potency [7]

C[C@@H](N)[C@@H](O)c1ccccc1
inactive: outcome [1] | Potency [2] | Potency [3] | outcome [5] | Potency [6] | Potency [7]

CCOP(=S)(OCC)Oc1ccc(Cl)cc1Cl
inactive: outcome [1] | Potency [3] | Potency [4] | outcome [5] | Potency [6] | Potency [7]

C/C=C/CC#N
active: Potency [7] 56.2 µM
inactive: outcome [1] | Potency [2] | Potency [3] | Potency [4] | outcome [5] | Potency [6]

CC(Cc1ccccc1)NCCCCl (stereo not given)
inactive: outcome [1] | Potency [2] | Potency [3] | Potency [4] | outcome [5] | Potency [6] | Potency [7]

CCOC(=O)Nc1cccc(OC(=O)Nc2ccccc2)c1
inactive: outcome [1] | Potency [2] | outcome [5] | Potency [6] | Potency [7]

N#CC(Br)(Br)C(N)=O
inactive: outcome [1] | Potency [2] | Potency [3] | Potency [4] | outcome [5] | Potency [7]

CCOC(=O)C(SP(=S)(OC)OC)c1ccccc1 (stereo not given)
inactive: outcome [1] | Potency [8] | activity change, positive = activation [9] -11.8% | Potency [3] | Potency [4] | outcome [5] | Potency [6] | Potency [7]

C=C1C[C@@H]2[C@H](CC[C@]3(C)C(=O)CC[C@@H]23)[C@@]2(C)C=CC(=O)C=C12
inactive: outcome [1] | Potency [2] | activity change, positive = activation [9] -24.3% [at 42.5 µM] | outcome [5] | Potency [6] | Potency [7]

Oc1ccc2c3c1O[C@H]1[C@@H](O)C=C[C@H]4[C@@H](C2)NCC[C@@]341
inactive: Potency [2] | activity change, positive = activation [9] -18.1% | Potency [4] | outcome [5] | Potency [6] | Potency [7]

— PubChem BioAssay (Tox21)
